Source: PubChem (National Center for Advancing Translational Sciences (NCATS))
Tau fluor cs = counter-screen for tau fibril formation inhibitors; tau K18 P301L Alexa594 fluorescence, heparin fibrillization; Potency, µM (series often up to 57.7 µM), for inactives: at the highest dose activity change, negative = decrease; 280,000 tested, 0.93% active; AID 1463; note: % is set by controls: 0 for no effect and ±100 for the full control effect; nearly all actives have a fitted effect of over 55% in size
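Human tau K18 P301L (15 uM unlabeled, 0.24 uM Alexa 594-labeled) in 100 mM sodium acetate pH 7 with 20 uM heparin, 6 hr at 37 C. ThT 30 uM added, 1 hr ambient; Alexa 594 FP and total fluorescence read at 555/632 nm.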
HTT ATP protect = protects HTT-Q103 PC12 cells, measured by ATP. Potency, µM (series often up to 56.4 µM), inactives show cytoprotection (ATP increase), usual class: activators. 230,000 tested, 0.14% active. PC12 HTT-Q103 induced, cytoprotection, ATP luminescence, 40 h. AID 1471; note: % of control where 0% means no effect; nearly all actives have a fitted effect of over 45% in size
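PC12 cells with ecdysone-inducible HTT exon 1 Q103-GFP, induced with 100 nM tebufenozide and co-treated with library compounds in a dose series (1536-well, 1500 cells/well). Cytoprotection read as ATP content by ATPlite luminescence.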
Tau ThT inhib = tau fibrillization inhibition (ThT binding). Potency, µM (highest dose often 57.4 µM), inactives show at the highest dose activity, negative = inhibition, usual class: inhibitors. AID 1460. 270,000 tested, 2.1% active. P10636. recombinant tau K18 P301L (four-repeat tau fragment), heparin-induced fibrillization, ThT fluorescence; note: % is set by controls: 0 for no effect and ±100 for the full control effect; nearly all actives have a fitted effect of over 55% in size
Target sequence (P10636 561-689 P618L limits assumed): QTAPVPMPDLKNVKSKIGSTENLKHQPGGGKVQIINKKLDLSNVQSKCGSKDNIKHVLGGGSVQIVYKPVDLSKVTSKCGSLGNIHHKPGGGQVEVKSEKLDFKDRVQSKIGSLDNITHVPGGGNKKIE
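Heparin-induced (20 uM) aggregation of recombinant human K18 P301L tau, 15 uM unlabeled with 0.24 uM labeled, pH 7 acetate buffer, 6 hr at 37 C with compound. Fibrils quantified by 30 uM ThT fluorescence after 1 hr ambient incubation.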
Tau FP inhib = tau fibrillization inhibition (FP); P10636; K18 P301L tau heparin fibrillization, Alexa594 FP, 6 h; Potency, µM (doses to about 57.7 µM), for inactives: at the top dose activity, negative = inhibition, hits mostly inhibitors; 280,000 tested, 0.39% active; note: % is set by controls: 0 for no effect and ±100 for the full control effect; nearly all actives have a fitted effect of over 55% in size
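Recombinant K18 P301L […], labeled with Alexa 594 at 0.24 uM over 15 uM unlabeled; heparin inducer 20 uM final; 37 C, 6 hr; FP endpoint.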
HttQ103 aggreg = mutant huntingtin aggregation inhibition; PC12 HttQ103-GFP aggregates, Acumen cytometry, 40 h; Potency, µM (series often up to 46.1 µM), for inactives: at the top dose activity change, negative = inhibition, hits mostly inhibitors; 220,000 tested, 1.1% active; AID 1688; note: % is set by controls: 0 for no effect and ±100 for the full control effect; nearly all actives have a fitted effect of over 60% in size
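Aggregates are detected as GFP objects 1–25 µm with signal 6 STDEV over background in lysates of induced PC12 cells. These carry Huntingtin exon 1 with 103 glutamines fused to GFP under an ecdysone promoter; compounds titrated.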
Active calls of the source: *; [ ] = another dose, or the depositor's remark. Compounds with a hit are over-represented: about 3.7% of the library has one in this group of screens. Calls come from the whole dose curve; as a rule, active = well fitted curve in the direction sought with a large enough effect; inconclusive = small, poorly fitted or top-dose-only effect, or another doubt; inactive = no such curve, though single readings can be large; an effect the other way counts as inactive or inconclusive. Potency is the fitted concentration of half-maximal effect.

`C(=N\Nc1nc(-c2ccccc2)cs1)/c1ccco1` gave Tau fluor cs 14µM*[quencher], HTT ATP protect -8%[10 µM], Tau ThT inhib 14µM*, Tau FP inhib inconclusive and HttQ103 aggreg 11%.
CCCN1C(=O)/C(=C/c2c(N3CCNC(=O)C3CC(=O)OC)nc3c(C)cccn3c2=O)SC1=S (stereo unspecified) was read as Tau fluor cs -20%, HTT ATP protect 18%[10 µM], Tau ThT inhib 5.6µM*, Tau FP inhib -2% and HttQ103 aggreg -16%[9.22 µM].
`CCC1CN(C(=O)N2CCC(C(=O)N3CCN(c4ccc(F)cc4)CC3)CC2)c2ccccc2O1` (stereo unspecified) gave Tau fluor cs 2.5µM*[quencher], Tau ThT inhib 10% and Tau FP inhib -2%.
Screening COc1cc(C2SCCCCCCCCCCSC(c3ccc(O)c(OC)c3)SCCCCCCCCCCS2)ccc1O (stereo unspecified) returned HTT ATP protect -5%[10 µM].
O=C(N/N=C/c1c[nH]c2ccc(Br)cc12)c1ccn(Cc2ccc(Cl)cc2)n1 was read as Tau fluor cs 11µM*[quencher], HTT ATP protect -36%, Tau ThT inhib inconclusive, Tau FP inhib 10% and HttQ103 aggreg 1%.
`CC(C)C(O)(C(C)C)C(C)C` gave HTT ATP protect 6%[10 µM].
Screening Cc1ccc(C(c2sc3nc(-c4ccco4)nn3c2O)N2CCCCC2)cc1 (stereo unspecified) returned Tau fluor cs -18%, Tau ThT inhib inconclusive and Tau FP inhib -3%.
For Clc1cccc(-c2nc3ccccn3c2Nc2ccc3c(c2)OCCO3)c1 the results were Tau fluor cs 7.9µM*[quencher], Tau ThT inhib inconclusive and Tau FP inhib inconclusive.
Cc1c(Nc2cc(N3CCOCC3)c3nonc3c2[N+](=O)[O-])c(=O)n(-c2ccccc2)n1C was read as Tau fluor cs 0%, Tau ThT inhib -3%, Tau FP inhib -5% and HttQ103 aggreg 17%.
For CC(=O)c1ccc2noc(-c3ccc(F)cc3)c2c1 the results were Tau fluor cs -19%, HTT ATP protect 7%, Tau ThT inhib -16%, Tau FP inhib 6% and HttQ103 aggreg -13%.
For CCOc1ccc(NS(=O)(=O)c2ccc3nc(-c4ccccc4)[nH]c3c2)cc1 the results were Tau fluor cs inconclusive, Tau ThT inhib 8% and Tau FP inhib 20µM*.
Screening C[C@]12C=CC(=O)N[C@@H]1CC[C@@H]1C2CC[C@]2(C)C(C(=O)Nc3cc(C(F)(F)F)ccc3C(F)(F)F)CC[C@@H]12 (stereo partly specified) returned HTT ATP protect -22% and HttQ103 aggreg -5%.
O=C(O)c1cc(N/N=C/C=C/c2ccccc2[N+](=O)[O-])ccc1Cl was read as Tau fluor cs inconclusive, HTT ATP protect 9%[10 µM], Tau ThT inhib 3.5µM*, Tau FP inhib -3% and HttQ103 aggreg 14%[9.22 µM].
For CO[C@H]1COC(=O)[C@H](C)NC(=O)C/C=C\[C@@H](C)[C@@H](NS(=O)(=O)c2ccc(C)cc2)COC(=O)C/C=C\[C@@H]1C the results were Tau fluor cs -16%[11.6 µM], HTT ATP protect -26%[10 µM], Tau ThT inhib -14%[11.5 µM] and Tau FP inhib 0%[11.6 µM].
`COc1ccc2oc(/C=C/N(C)C)c(C(=O)c3ccc(Cl)cc3)c2c1` gave Tau fluor cs -12%, HTT ATP protect 1%, Tau ThT inhib -9%, Tau FP inhib -14% and HttQ103 aggreg 19%.
For COc1cc(N=c2ssnc2Cl)cc(OC)c1OC the results were Tau fluor cs -24%, HTT ATP protect -85%, Tau ThT inhib 20µM*, Tau FP inhib inconclusive and HttQ103 aggreg -30%.
Screening Cc1ccc(S(=O)(=O)Nc2ccc3nc(-c4ccc(F)cc4)oc3c2)cc1 returned Tau fluor cs inconclusive, Tau ThT inhib 9% and Tau FP inhib inconclusive.
For Nc1nn(-c2ccccc2)c(N)c1N=Nc1cccc(F)c1 the results were Tau fluor cs -21%, HTT ATP protect -49%[10 µM], Tau ThT inhib 10µM*, Tau FP inhib 3% and HttQ103 aggreg -11%[9.22 µM].
For COc1cc(/C=C(/NC(=O)c2ccccc2)C(=O)Nc2ccccc2)c([N+](=O)[O-])cc1OC the results were Tau fluor cs -13%, HTT ATP protect -8%, Tau ThT inhib -10%, Tau FP inhib 5% and HttQ103 aggreg -1%.
For O=C(NC(NC(=S)Nc1c(Cl)cccc1Cl)C(Cl)(Cl)Cl)OCc1ccccc1 (stereo unspecified) the results were Tau fluor cs inconclusive, HTT ATP protect -4%[10 µM], Tau ThT inhib -1%, Tau FP inhib inconclusive and HttQ103 aggreg 22µM*.
`CCN=c1scc(-c2ccco2)n1/N=C/c1ccc(OC)c(O)c1` gave Tau fluor cs 16µM*[quencher], HTT ATP protect -31%, Tau ThT inhib 10µM*, Tau FP inhib inconclusive and HttQ103 aggreg -13%.
`Cc1ccc(S(=O)(=O)NC(=O)NC2CCCCC2)cc1` gave HTT ATP protect -21% and HttQ103 aggreg 20%.
Screening Nc1ccc2c(c1)N1CCN=C1S2 returned Tau fluor cs 3%, HTT ATP protect -1%, Tau ThT inhib -14%, Tau FP inhib -1% and HttQ103 aggreg 3%[9.22 µM].
For CC(C)Cn1c(N)c(C(=O)COC(=O)CC23CC4CC(CC(C4)C2)C3)c(=O)n(C)c1=O the results were Tau fluor cs -26%, HTT ATP protect -8%[10 µM], Tau ThT inhib -12%, Tau FP inhib -9% and HttQ103 aggreg 7.1µM*.
For Cc1ccc(Oc2c(C(N)=O)cc([N+](=O)[O-])cc2[N+](=O)[O-])cc1 the results were Tau fluor cs inconclusive, Tau ThT inhib 8.9µM*, Tau FP inhib inconclusive and HttQ103 aggreg inconclusive.
For On1onc2c3cc(-c4ccccc4)nc3ccc21 the results were Tau fluor cs 13µM*[quencher], HTT ATP protect -3%, Tau ThT inhib 4µM*, Tau FP inhib inconclusive and HttQ103 aggreg -14%.
`CCC(C(=O)NCCc1ccc(Cl)cc1)n1ccc2cc(S(=O)(=O)N3CCCCC3)ccc21` (stereo unspecified) gave Tau fluor cs -23%, Tau ThT inhib 4% and Tau FP inhib -6%.
COc1ccc(OCCCCn2c(C3CC(=O)N(c4cccc(Cl)c4)C3)nc3ccccc32)cc1 (stereo unspecified) was read as Tau fluor cs -19%, Tau ThT inhib inconclusive and Tau FP inhib 4%.
Screening COc1cc2c(C(=O)N3CCN(c4ccc(F)cc4)CC3)cn(CC(C)C)c(=O)c2cc1OC returned Tau fluor cs -10%, Tau ThT inhib -10% and Tau FP inhib 3%.
